The list is not random: actives were taken first. Their share in the collection is about 2.9%.
Nrf2 ARE act – qHTS of Nrf2 Activators; AREc32 ARE-luciferase reporter (MCF7-derived line), luminescence, 24 h; Potency, µM (series often up to 46.1 µM), inactives show at the highest dose activation, actives largely listed as activators; 410,000 tested, 0.31% active; AID 624171, 2012; note: % of control where 0% means no effect; nearly all actives have a fitted effect of over 65% in size
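ARE-driven firefly luciferase activity in AREc32 cells measured after a 24 hr compound exposure at 37 deg C, using Steady-Glo reagent and a 30 min room-temperature hold.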
ATXN viability – Viability Counterscreen for Primary qHTS for Inhibitors of ATXN expression. S2 cells (HEK-293 line with an ATXN2-luciferase reporter) viability, CellTiter-Fluor protease fluorescence, 24 h. Potency, µM (doses to about 56.7 µM), usual class: cytotoxic. 400,000 tested, 0.49% active. AID 651635, 2014; note: nearly all actives have a fitted effect of over 40% in size
Nrf2 inh – Nrf2 qHTS screen for inhibitors; A549 ARE-Fluc reporter, luciferase luminescence, 18-24 h; Potency, µM (top dose mostly 46 µM), inactives show top-dose activity change, negative = inhibition, hits mostly inhibitors; 360,000 tested, 2.1% active; AID 504444, 2011; note: % is set by controls: 0 for no effect and ±100 for the full control effect; nearly all actives have a fitted effect of over 60% in size
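Cells were seeded and rested 2 h, then exposed to compounds for 18-24 h. CellTiter-Fluor was read first as a viability measure. BugLite was added 15 min before the final luminescent read of ARE-luciferase activity in A549 cells.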
A549 viability – Nrf2 qHTS screen for inhibitors: counterscreen for cytotoxicity; 390,000 tested, 0.16% active; A549 ARE-Fluc cells, CellTiter-Fluor viability, 18-24 h; Potency, µM (top dose mostly 46 µM), for inactives: top-dose activity change, negative = cytotoxicity, usual class: inhibitors; note: % is set by controls: 0 for no effect and ±100 for the full control effect
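A549 ARE_Fluc cells in 5% FBS OPTI-MEM were exposed to compounds in concentration-response for 18-24 h at 37 deg C. Viability was read by CellTiter-Fluor fluorescence (Ex 405/Em 525) after 30 min, before the luciferase read.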
ATXN2 expr inh – Primary qHTS for Inhibitors of ATXN expression. HEK-293 ATXN2-luciferase reporter, luminescence, 24 h. Potency, µM (series often up to 57 µM), for inactives: top-dose activity change, negative = inhibition, actives largely listed as inhibitors. 360,000 tested, 0.72% active; note: % is set by controls: 0 for no effect and ±100 for the full control effect; nearly all actives have a fitted effect of over 55% in size
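qHTS (up to 57 uM final) was run with 24 h compound exposure of reporter cells at 37 °C. Each well was multiplexed: SteadyGlo luminescence measured ATXN2-luciferase expression after a fluorogenic Gly-Phe-AFC viability readout (25 uM final).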
Active calls of the source: *; i = inactive; ? = inconclusive; nt = no result shown; ! = not confirmed by another sample; [ ] = another dose, or the depositor's remark. Calls come from the whole dose curve; as a rule, active = well fitted curve in the direction sought with a large enough effect; inconclusive = small, poorly fitted or top-dose-only effect, or another doubt; inactive = no such curve, though single readings can be large; an effect the other way counts as inactive or inconclusive. Potency is the fitted concentration of half-maximal effect.

SMILES	Nrf2 ARE act	ATXN viability	Nrf2 inh	A549 viability	ATXN2 expr inh
Cc1ccc(C(=O)Nc2ccc(S(=O)(=O)NCc3ccco3)cc2)cc1	3.6%	i	13.7%	-2.3%	5.7%
O=S(=O)(NCc1ccccc1Cl)c1ccc(-c2cnc(C3CC3)o2)cc1	1.0%	?	nt	-0.2%	?
C=CCn1c(SCc2c(C)noc2C)nc2sc3c(c2c1=O)CCCCC3	-0.5%	i	16.4µM*	-27.6%	-9.8%
Cc1nc2ccc(NS(=O)(=O)c3c(C)c(C)cc(C)c3C)cc2s1	-0.5%	i	14.6µM*	-10.8%	-28.0%
CNC(=O)c1c(NC(=O)/C=C/c2ccccc2Cl)sc2c1CCC2	13.6%	i	nt	-0.5%	9.7%
CCOC(=O)c1cc(C(=O)NCc2ccc(Cl)cc2Cl)nn1C	0.2%	i	20.6µM*	-17.0%	5.1%
O=C(NCc1ccco1)c1cnc2sccn2c1=O	20.6%	i	-0.8%	-3.9%	-3.4%
COc1ccc(S(=O)(=O)Nc2nc3ccccc3s2)cc1	0.0%	i	-7.7%	-4.6%	6.9%
COc1ccc(C2CC(=O)N(Cc3ccc(F)cc3)c3ccccc3S2)cc1 (stereo unspecified)	-0.9%	?	?	-3.8%	?
CC(C)(C)OC(=O)N1CCC(c2nnc(SCc3ccccc3Cl)o2)CC1	0.3%	i	-21.5%	-3.2%	-24.7%
Fc1ccc(/C=C2\CCCC3=C2Nc2ncnn2C3c2ccc(F)cc2)cc1 (stereo unspecified)	-3.0%	17.8µM*	?	?	25.1µM*
O=[N+]([O-])c1cc(S(=O)(=O)Nc2ccccc2)ccc1N1CCN(c2ccccc2)CC1	5.4%	?	18.4µM*	?	-34.5%
Cc1cc(C)cc(N(C(=O)c2cc3ccccc3oc2=O)C2C=CS(=O)(=O)C2)c1 (stereo unspecified)	14.1µM*	i	-5.0%	3.6%	-11.6%
COC(=O)Nc1ccc(S(=O)(=O)N2CCCC(C(=O)N3CCCCC3)C2)cc1 (stereo unspecified)	1.9%	i	16.4µM*	-11.4%	-7.4%
Cc1csc2ncc(C(=O)NCc3ccco3)c(=O)n12	11.2µM*	i	9.1%	-15.5%[1.84 µM]	1.7%
C=CCn1c(COc2ccc(Cl)cc2)nnc1SCC(=O)N/N=C/c1cccc(O)c1	4.3%	?	nt	2.8%	-13.5%
Cc1ccc(C(=O)NCCN2C3=NC[C@@H](Cc4ccccc4)N3C[C@H]2Cc2ccc(O)cc2)cc1Br	-5.3%	?	21.4%	0.1%	25.1µM*
COC(=O)c1ccc(Cl)cc1N(Cc1c(F)cccc1Cl)S(C)(=O)=O	0.3%	i	18.4µM*	?	-24.0%
O=C(Nc1ccncc1)Nc1cccc(C(F)(F)F)c1	0.1%	i	?	0.4%	-20.1%
Cc1ccc2[nH]c3c(N4CCN(Cc5ccccc5)CC4)ncnc3c2c1	-1.5%	?	9.2µM*	?	?
COC(=O)c1ccccc1NC(=O)COc1ccccc1[N+](=O)[O-]	5.01µM*	i	?	8.5%	-14.1%
CC(OC(=O)CCCSc1nc2ccccc2s1)C(=O)NC(N)=O (stereo unspecified)	-1.3%	i	16.4µM*	5.2%	-15.7%
CCOC(=O)c1sc(NC(=O)c2cc3ccccc3o2)nc1C	-2.5%	i	?	3.5%	41.7%
CCOc1ccc(NS(=O)(=O)c2ccc(C(=O)N3CCCC(C)C3)cc2)cc1 (stereo unspecified)	0.1%	?	7.31µM*	-11.0%	?
Oc1ccc(Cl)c2cccnc12	15.3%	?	?	-1.2%	12.6µM*!
SMILES	Nrf2 ARE act	ATXN viability	Nrf2 inh	A549 viability	ATXN2 expr inh
Cc1ccnc(SC2CC(=O)N(c3ccc([N+](=O)[O-])cc3)C2=O)n1 (stereo unspecified)	0.5%	?	-2.0%	0.4%	nt
O=C(Nc1cc(C(F)(F)F)ccc1Cl)[C@H](O)CCc1ccccc1	nt	nt	25.9µM*	?	nt
C[C@H](CO)N1C[C@H](C)[C@@H](CN(C)C(=O)NC2CCCCC2)Oc2c(NS(=O)(=O)c3cccs3)cccc2C1=O	-1.0%	i	14.1%	1.2%	7.1%
COc1cccc(/C=C2\SC(=S)N(N3C(=O)CCCC3=O)C2=O)c1	7.6%	i	0.8%	2.5%	-2.1%
Oc1c(C(Nc2cccc(C(F)(F)F)c2)c2ccncc2)ccc2cccnc12 (stereo unspecified)	0.2%	nt	-25.4%	-5.2%	?
Cc1ccccc1-c1nc(-c2cccnc2)no1	12.6µM*	i	?	-4.9%	87.5%
CSc1nc(N)nc(SCC(=O)Nc2cccc(F)c2)c1C#N	11.2%	i	?	8.5%	13.7%
O=C(Cn1sc2ccccc2c1=O)Nc1ccccc1	?	nt	nt	nt	35.5µM*
c1ccc(CNc2nc(NCC3CC3)nc3cc(-c4ccccc4)sc23)cc1	-3.8%	?	nt	nt	?
COC1=C(Nc2ccc(C)cc2)C(=O)c2ccccc2C1=O	0.6%	?	16.4µM*	?	5.1%
C=C[C@]1(C)C=C2C(=O)[C@@]3(O)OC(=O)[C@@]4(CCCC(C)(C)[C@H]34)[C@@]2(O)CC1	-4.0%	1.78µM*	nt	nt	1.58µM*
Cc1cc(C)n(-c2ccc(C(=O)Nc3ccc(S(=O)(=O)N(C)C)cc3)cc2)n1	-0.2%	?	?	-22.6%	?
CCOC(=O)c1csc(-c2sccc2Br)n1	14.1µM*	i	?	-3.0%	nt
CC(C)CNc1nc2c(c(=O)n(C)c(=O)n2C)n1Cc1cccc(Br)c1	-0.4%	i	nt	-0.7%	1.3%
Nc1c(C(=O)Nc2ccc(Cl)c(C(F)(F)F)c2)sc2nc(-c3ccncc3)ccc12	0.4%	nt	7.31µM*	-3.6%	nt
Cc1ccc(C(=O)NCc2ccco2)cc1S(=O)(=O)Nc1cccc(Cl)c1	2.8%	i	23.1µM*	-12.2%	-0.7%
c1ccc(-c2ccc(-c3nc(-c4ccncc4)no3)cc2)cc1	-0.4%	i	?	-2.9%	-10.3%
O=C1c2ccccc2S(=O)(=O)c2cc(N3CCC(C(=O)N4CCCCC4)CC3)ccc21	5.9%	nt	11.2%	15.3%	-1.0%
Clc1ccc(C2=NN=C3COc4ccccc4N3C2)cc1	8.8%	?	?	?	nt
O=c1c2c(-c3cccs3)csc2ncn1/N=C/c1ccc(OC(F)F)cc1	2.9%	i	9.2µM*	?	-9.9%
COc1ccc(OC)c(C(=O)CC2OC(=O)c3ccccc32)c1 (stereo unspecified)	12.6µM*	i	-5.5%	-9.6%	-11.0%
